Data taken from PubChem BioAssay (EPA / NIEHS).
Inconclusive results are not listed. Active and inactive are the calls of the source. Rule for the calls, unless noted: active = hit-call score of the fitted dose curve at least 0.9, where 1 is the maximum; inactive = score below 0.9.

What was measured:
CD38, CD38 (gene 952) = test: BSK_SAg_CD38: BioMAP Diversity Plus: SAg Assay for CD38 Biomarker Activity (AID 2283087); conditions: primary human HUVEC with PBMC; actives raise or lower the signal
Procedure, shortened: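 Measures CD38 on a human endothelial/PBMC co-culture driven by SEB and TSST-1, 24 h after compound exposure, using ELISA with fluorescence detection; DMSO defines baseline for bidirectional curve fitting.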

CD40, CD40 (gene 958) = test: BSK_SAg_CD40: BioMAP Diversity Plus: SAg Assay for CD40 Biomarker Activity (AID 2283088); conditions: primary human HUVEC with PBMC; actives raise or lower the signal
Procedure, shortened: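 Compounds were dosed onto a human primary endothelial–PBMC co-culture, and after 24 h CD40 was quantified by ELISA using a fluorescence signal. Activity in either direction was fitted relative to DMSO.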

CD69, CD69 (gene 969) = test: BSK_SAg_CD69: BioMAP Diversity Plus: SAg Assay for CD69 Biomarker Activity (AID 2283089); conditions: primary human HUVEC with PBMC; actives raise or lower the signal;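 for AC50: cell surface CD69 protein quantified by ELISA with fluorescence detection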
Procedure, shortened: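 Primary human vascular co-culture (umbilical vein endothelium with peripheral blood mononuclear cells) exposed to test chemical for 24 h. CD69 levels quantified by fluorescence ELISA; DMSO served as negative control for bidirectional fitting.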

[1] = read-out: Monocyte Chemoattractant Protein-1 (MCP1), CCL2 (gene 6347); test: BSK_SAg_MCP1: BioMAP Diversity Plus: SAg Assay for Monocyte Chemoattractant Protein-1 (MCP1) Biomarker Activity (AID 2283090); conditions: primary human HUVEC with PBMC; actives raise or lower the signal
Procedure, shortened: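 Values derive from bidirectional fitting of ELISA-measured MCP1 against DMSO controls. Readings were taken 24 h after dosing human vascular endothelial cells co-cultured with peripheral blood mononuclear cells under superantigen stimulation.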

[2] = read-out: E-selectin (Homo sapiens) (UniProt P16581); test: BSK_SAg_Eselectin: BioMAP Diversity Plus: SAg Assay for Eselectin Biomarker Activity (AID 2283091); conditions: primary human HUVEC with PBMC; actives raise or lower the signal
Procedure, shortened: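 Co-culture: HUVEC + PBMC. Dose compound; 24 h. ELISA for E-selectin. Bidirectional fit vs DMSO.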

[3] = read-out: Monokine induced gamma interferon (MIG), CXCL9 (gene 4283); test: BSK_SAg_MIG: BioMAP Diversity Plus: SAg Assay for Monokine induced gamma interferon (MIG) Biomarker Activity (AID 2283092); conditions: primary human HUVEC with PBMC; actives raise or lower the signal
Procedure, shortened: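 Endothelial cells and PBMC were co-cultured, exposed to test chemicals, and sampled 24 h later. MIG was measured by ELISA, and responses were fitted in both directions relative to DMSO.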

[4] = BSK_SAg_PBMCCytotoxicity: PBMC Cytotoxicity Assessment in the BioMAP Diversity Plus: SAg Assay (AID 2283093); conditions: primary human HUVEC with PBMC;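 note: fitted both ways against DMSO so a hit may be loss or gain of signal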
Procedure, shortened: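 PBMC viability by Alamar Blue reduction, fluorescence read at 546/580 nm after 6 h dye exposure. Cells were dosed 1 h before SEB plus TSST-1 activation (20 ng/mL final each), then held 90 h; endothelial/PBMC human co-culture.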

[5] = read-out: Interleukin-8 (IL8), CXCL8 (gene 3576); test: BSK_SAg_IL8: BioMAP Diversity Plus: SAg Assay for Interleukin-8 (IL8) Biomarker Activity (AID 2283094); conditions: primary human HUVEC with PBMC; actives raise or lower the signal
Procedure, shortened: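 HUVEC/PBMC co-culture, 24 h post-dose; IL-8 by ELISA. Gain or loss of signal fitted bidirectionally vs DMSO baseline.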

[6] = BSK_SAg_Proliferation: Cell Proliferation Assessment in the BioMAP Diversity Plus: SAg Assay (AID 2283095); conditions: primary human HUVEC with PBMC;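 note: relative cell number as total protein by SRB absorbance in sub-confluent culture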
Procedure, shortened: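 HUVEC/PBMC co-culture, 96-well. TCA-fixed (10%), 0.1% SRB stain, A560 at 96 h. Protein content used as viability readout; bidirectional fitting vs DMSO control.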

[7] = BSK_SAg_SRB: Viability Assessment in the BioMAP Diversity Plus: SAg Assay (AID 2283096); conditions: primary human HUVEC with PBMC;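 note: cells read one day after compound addition; hits may be either gain or loss of signal compared with DMSO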
Procedure, shortened: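 Compounds were added to a human vascular co-culture of umbilical vein endothelium and PBMC. After 24 h, parallel cultures were fixed with 10% TCA, stained with 0.1% sulforhodamine B and read at 560 nm. Gain or loss of signal was fitted relative to DMSO.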

[8] = biological target: human CYP1A2, CYP1A2 (gene 1544) (UniProt P05177); test: NVS_ADME_hCYP1A2: NovaScreen (NVS) CYP450-related Enzyme Activity (ADME) Assay for human CYP1A2 (AID 2283102; active = hit-call score of the fitted dose curve at least 0.9, where 1 is the maximum;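 note: potency for inhibition since loss of fluorescence marks reduced CYP1A2 activity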)
Procedure, shortened: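 rec. hCYP1A2 (insect cells), cell-free; fluorogenic substrate; 0.5 h; FI read. Baseline = acetonitrile; signal loss = inhibition. 10 uM duplicate primary → conc. series for actives.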

[9] = biological target: human CYP2A6, CYP2A6 (gene 1548) (UniProt P11509); test: NVS_ADME_hCYP2A6: NovaScreen (NVS) CYP450-related Enzyme Activity (ADME) Assay for human CYP2A6 (AID 2283099; active = hit-call score of the fitted dose curve at least 0.9, where 1 is the maximum)
Procedure, shortened: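 Fluorescent substrate turnover by recombinant CYP2A6 (insect cell source), 0.5 h read. Screen: 10 uM, duplicate; threshold hits (e.g. 30% inhibition) → singleton concentration-response, top 20 uM. Positive and negative controls on every plate.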

[10] = biological target: Cytochrome P450 2C19 (Homo sapiens) (UniProt P33261); test: NVS_ADME_hCYP2C19: NovaScreen (NVS) CYP450-related Enzyme Activity (ADME) Assay for human CYP2C19 (AID 2283113; active = hit-call score of the fitted dose curve at least 0.9, where 1 is the maximum;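 for AC50: potency for inhibition seen as loss of fluorescent signal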)
Procedure, shortened: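 Fluorescence intensity was measured 1 hour after chemicals were added to insect-cell-derived recombinant CYP2C19 with fluorogenic substrate. Decreased signal versus acetonitrile control was taken as reduced enzyme activity; initial testing used 10 uM in duplicate.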

[11] = biological target: human CYP2B6, CYP2B6 (gene 1555) (UniProt P20813); test: NVS_ADME_hCYP2B6: NovaScreen (NVS) CYP450-related Enzyme Activity (ADME) Assay for human CYP2B6 (AID 2283101; active = hit-call score of the fitted dose curve at least 0.9, where 1 is the maximum)
Procedure, shortened: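 Cell-free recombinant enzyme assay with a fluorogenic substrate; fluorescence intensity read 1 hour after dosing. Loss of signal relative to acetonitrile negative control indicates inhibition. Primary screen run in duplicate at 10 uM, actives then tested in concentration series.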

[12] = biological target: human CYP2C9, CYP2C9 (gene 1559) (UniProt P11712); test: NVS_ADME_hCYP2C9: NovaScreen (NVS) CYP450-related Enzyme Activity (ADME) Assay for human CYP2C9 (AID 2283108; active = hit-call score of the fitted dose curve at least 0.9, where 1 is the maximum)
Procedure, shortened: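 Recombinant human CYP2C9 expressed in SF9 cells, fluorogenic substrate, fluorescence read 0.75 h after dosing. Chemicals first run in duplicate at 10 uM, with actives followed in concentration series; loss of signal versus acetonitrile baseline.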

[13] = biological target: Cytochrome P450 3A4 (Homo sapiens) (UniProt P08684); test: NVS_ADME_hCYP3A4: NovaScreen (NVS) CYP450-related Enzyme Activity (ADME) Assay for human CYP3A4 (AID 2283110; active = hit-call score of the fitted dose curve at least 0.9, where 1 is the maximum)
Procedure, shortened: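 Recombinant CYP3A4 from insect cells, fluorescence enzyme read-out, 0.33 h after chemical addition. Acetonitrile = negative control/baseline. Primary HTS: 10 uM in duplicate; actives re-tested in concentration series.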

[14] = biological target: human Acid Phosphatase 1 (ACP1), ACP1 (gene 52) (UniProt P24666); test: NVS_ENZ_hACP1: NovaScreen (NVS) Enzymatic Assay for human Acid Phosphatase 1 (ACP1) (AID 2283136; active = hit-call score of the fitted dose curve at least 0.9, where 1 is the maximum)
Procedure, shortened: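 Cell-free fluorescence read-out of phosphatase activity, substrate and product separated by mobility shift, taken 1.5 h after compound addition; protein produced in Sf9. Single 25 uM duplicate screen, followed by concentration series for actives, scored as signal loss relative to DMSO.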

Measured: AC50

Sequence of E-selectin (Homo sapiens) (P16581 whole entry, looked up): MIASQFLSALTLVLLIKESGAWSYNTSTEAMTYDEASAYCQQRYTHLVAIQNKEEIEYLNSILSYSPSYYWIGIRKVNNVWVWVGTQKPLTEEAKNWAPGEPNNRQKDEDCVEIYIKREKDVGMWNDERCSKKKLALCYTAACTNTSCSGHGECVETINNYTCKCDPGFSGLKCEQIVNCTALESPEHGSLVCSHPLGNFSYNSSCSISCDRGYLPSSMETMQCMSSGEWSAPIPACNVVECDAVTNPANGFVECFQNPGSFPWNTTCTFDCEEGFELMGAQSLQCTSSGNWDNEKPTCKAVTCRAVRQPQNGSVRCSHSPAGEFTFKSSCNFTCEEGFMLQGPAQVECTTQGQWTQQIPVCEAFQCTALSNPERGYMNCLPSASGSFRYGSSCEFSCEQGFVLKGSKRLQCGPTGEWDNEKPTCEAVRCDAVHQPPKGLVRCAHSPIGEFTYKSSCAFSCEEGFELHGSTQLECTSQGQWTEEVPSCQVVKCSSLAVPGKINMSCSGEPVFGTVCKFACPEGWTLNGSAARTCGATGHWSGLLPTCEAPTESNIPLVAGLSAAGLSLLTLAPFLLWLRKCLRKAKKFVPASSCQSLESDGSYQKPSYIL
Sequence of human CYP2A6, CYP2A6 (gene 1548) (P11509 whole entry, looked up): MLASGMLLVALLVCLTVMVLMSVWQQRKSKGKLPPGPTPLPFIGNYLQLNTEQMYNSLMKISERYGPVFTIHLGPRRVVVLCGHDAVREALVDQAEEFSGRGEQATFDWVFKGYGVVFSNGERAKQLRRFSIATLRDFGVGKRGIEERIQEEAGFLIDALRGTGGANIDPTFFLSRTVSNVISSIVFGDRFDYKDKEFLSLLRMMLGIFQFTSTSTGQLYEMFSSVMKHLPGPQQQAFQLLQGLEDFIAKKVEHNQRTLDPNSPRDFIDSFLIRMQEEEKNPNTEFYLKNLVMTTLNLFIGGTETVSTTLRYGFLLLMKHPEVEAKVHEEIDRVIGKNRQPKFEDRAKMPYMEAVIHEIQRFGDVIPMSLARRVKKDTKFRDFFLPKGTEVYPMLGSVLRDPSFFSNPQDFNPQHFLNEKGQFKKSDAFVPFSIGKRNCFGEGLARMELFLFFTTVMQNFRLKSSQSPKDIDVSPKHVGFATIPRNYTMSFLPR
Sequence of human CYP2B6, CYP2B6 (gene 1555) (P20813 whole entry, looked up): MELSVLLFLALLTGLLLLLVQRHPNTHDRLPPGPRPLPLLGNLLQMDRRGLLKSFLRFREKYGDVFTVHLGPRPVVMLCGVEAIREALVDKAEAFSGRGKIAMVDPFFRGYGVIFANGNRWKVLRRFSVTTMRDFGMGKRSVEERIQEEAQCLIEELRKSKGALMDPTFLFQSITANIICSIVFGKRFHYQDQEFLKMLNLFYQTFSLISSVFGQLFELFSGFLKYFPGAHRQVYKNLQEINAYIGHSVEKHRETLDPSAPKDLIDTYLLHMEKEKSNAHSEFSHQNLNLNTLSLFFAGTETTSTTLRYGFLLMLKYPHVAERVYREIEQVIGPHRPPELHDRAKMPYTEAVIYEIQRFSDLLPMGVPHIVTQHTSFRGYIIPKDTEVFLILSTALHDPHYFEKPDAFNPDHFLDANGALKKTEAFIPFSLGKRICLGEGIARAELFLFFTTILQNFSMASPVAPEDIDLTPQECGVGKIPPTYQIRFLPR
Sequence of Cytochrome P450 3A4 (Homo sapiens) (P08684 whole entry, looked up): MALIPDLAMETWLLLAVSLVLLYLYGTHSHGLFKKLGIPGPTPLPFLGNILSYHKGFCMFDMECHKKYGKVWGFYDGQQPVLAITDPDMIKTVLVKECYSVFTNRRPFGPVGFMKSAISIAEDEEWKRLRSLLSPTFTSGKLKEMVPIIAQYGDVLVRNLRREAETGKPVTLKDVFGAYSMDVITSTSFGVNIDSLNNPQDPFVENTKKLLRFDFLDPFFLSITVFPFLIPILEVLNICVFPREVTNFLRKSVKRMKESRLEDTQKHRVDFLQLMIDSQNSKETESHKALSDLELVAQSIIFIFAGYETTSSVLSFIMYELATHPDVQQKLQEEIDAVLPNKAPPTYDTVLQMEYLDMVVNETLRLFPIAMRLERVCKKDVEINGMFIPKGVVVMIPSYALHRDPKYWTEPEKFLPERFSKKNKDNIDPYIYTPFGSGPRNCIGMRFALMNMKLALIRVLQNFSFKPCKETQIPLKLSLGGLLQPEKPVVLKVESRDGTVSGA
Sequence of human Acid Phosphatase 1 (ACP1), ACP1 (gene 52) (P24666 whole entry, looked up): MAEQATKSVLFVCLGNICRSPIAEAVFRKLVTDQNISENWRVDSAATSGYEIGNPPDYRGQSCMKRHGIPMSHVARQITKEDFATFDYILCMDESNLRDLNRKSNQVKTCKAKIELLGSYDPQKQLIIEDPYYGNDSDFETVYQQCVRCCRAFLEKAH
Sequence of human CYP2C9, CYP2C9 (gene 1559) (P11712 whole entry, looked up): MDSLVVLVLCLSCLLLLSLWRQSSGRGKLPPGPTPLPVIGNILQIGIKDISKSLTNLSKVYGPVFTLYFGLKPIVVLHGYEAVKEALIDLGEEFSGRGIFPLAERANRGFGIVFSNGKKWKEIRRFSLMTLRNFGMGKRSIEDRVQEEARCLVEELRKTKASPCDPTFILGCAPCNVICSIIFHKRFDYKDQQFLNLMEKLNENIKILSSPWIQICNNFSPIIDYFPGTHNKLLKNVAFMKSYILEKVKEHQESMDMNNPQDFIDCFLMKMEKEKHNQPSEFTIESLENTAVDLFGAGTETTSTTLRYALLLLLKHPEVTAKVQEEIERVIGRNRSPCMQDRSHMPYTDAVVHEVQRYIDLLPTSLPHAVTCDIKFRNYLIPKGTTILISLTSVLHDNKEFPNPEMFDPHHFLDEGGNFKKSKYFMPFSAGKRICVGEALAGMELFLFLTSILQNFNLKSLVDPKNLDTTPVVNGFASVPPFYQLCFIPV
Sequence of human CYP1A2, CYP1A2 (gene 1544) (P05177 whole entry, looked up): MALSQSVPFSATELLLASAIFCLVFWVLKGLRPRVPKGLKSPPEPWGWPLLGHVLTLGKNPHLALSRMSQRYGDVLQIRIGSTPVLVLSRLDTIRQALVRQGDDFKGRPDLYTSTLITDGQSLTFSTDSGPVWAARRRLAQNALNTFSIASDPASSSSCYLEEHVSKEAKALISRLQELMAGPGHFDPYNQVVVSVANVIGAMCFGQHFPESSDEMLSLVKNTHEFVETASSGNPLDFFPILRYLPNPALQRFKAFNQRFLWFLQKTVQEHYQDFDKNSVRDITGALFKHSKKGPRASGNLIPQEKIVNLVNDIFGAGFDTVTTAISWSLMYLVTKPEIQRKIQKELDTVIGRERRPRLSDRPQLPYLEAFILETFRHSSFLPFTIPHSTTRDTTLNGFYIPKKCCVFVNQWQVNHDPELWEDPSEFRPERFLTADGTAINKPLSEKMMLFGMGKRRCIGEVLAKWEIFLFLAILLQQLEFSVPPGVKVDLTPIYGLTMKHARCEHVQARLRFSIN

Cc1c(-c2cccnc2)c2ccccc2n1CCCCC(=O)O
inactive: CD38, CD38 (gene 952) | CD40, CD40 (gene 958) | CD69, CD69 (gene 969) | [1] | [2] | [3] | [4] | [5] | [7]
active: [6] 20 µM | [8] 13.9 µM

O=C(O)CCN(C1(C(=O)NO)CCCC1)S(=O)(=O)c1ccc(Oc2ccc(F)cc2)cc1
inactive: CD38, CD38 (gene 952) | CD40, CD40 (gene 958) | CD69, CD69 (gene 969) | [1] | [2] | [3] | [4] | [5] | [6] | [7]

CC(C)=CCCC(C)=CC=O
inactive: CD38, CD38 (gene 952) | CD40, CD40 (gene 958) | CD69, CD69 (gene 969) | [1] | [2] | [3] | [4] | [5] | [6] | [9] | [10]

COc1cccc(-c2ccc(/C=C\CN3CCCCCC3)cc2Cl)c1
active: CD38, CD38 (gene 952) 29.1 µM | CD40, CD40 (gene 958) 27.3 µM | CD69, CD69 (gene 969) 30.4 µM | [2] 29.8 µM | [3] 25.8 µM | [5] 25 µM
inactive: [1] | [6]

O=P(OC(CCl)CCl)(OC(CCl)CCl)OC(CCl)CCl
active: CD38, CD38 (gene 952) 30 µM | CD40, CD40 (gene 958) 20 µM | [1] 23.4 µM | [2] 20 µM | [5] 20 µM | [6] 25.3 µM | [11] 6.54 µM | [13] 6.65 µM | [10] 6.38 µM
inactive: CD69, CD69 (gene 969) | [3] | [4] | [7] | [9] | [12] | [14]

C=CCCCCCCCCC(=O)O
inactive: CD38, CD38 (gene 952) | CD40, CD40 (gene 958) | CD69, CD69 (gene 969) | [1] | [2] | [3] | [4] | [5] | [6] | [7]

CC(C)=CCCC(C)CCO (configuration not stated)
inactive: CD38, CD38 (gene 952) | CD40, CD40 (gene 958) | CD69, CD69 (gene 969) | [1] | [2] | [3] | [4] | [5] | [6] | [7] | [10]

NC(=O)NO
inactive: CD38, CD38 (gene 952) | CD40, CD40 (gene 958) | CD69, CD69 (gene 969) | [1] | [2] | [3] | [4] | [5] | [6] | [7]

COC(=O)CC(=O)OC
inactive: CD38, CD38 (gene 952) | CD40, CD40 (gene 958) | CD69, CD69 (gene 969) | [1] | [2] | [3] | [4] | [5] | [6] | [7]
